Results as given in PubChem BioAssay (NCATS).
Inconclusive results are not listed. Active and inactive are the calls of the source. Unless noted, calls come from the whole dose curve; as a rule, active = well fitted curve in the direction sought with a large enough effect; inconclusive = small, poorly fitted or top-dose-only effect, or another doubt; inactive = no such curve, though single readings can be large; an effect the other way counts as inactive or inconclusive.

How the values were obtained:
[1] = Validation screen for inhibitors of Lassa infection (AID 463096; calls by dose curve)
[2] = Inducers of the Endoplasmic Reticulum Stress Response (ERSR) in human glioma: Validation (AID 504836)
How it was run: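 Stably transfected U87-MG human glioma cells carrying a GRP78-based luminescent sensor were seeded at 1000 cells/well, pin-dosed with compounds and incubated 16 h. Luciferase reagent was then added, and end-point luminescence was read after 10 min at room temperature.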

[3] = qHTS for Inhibitors of the Functional Ribonucleoprotein Complex (vRNP) of Lassa (LASV) Arenavirus: LASV Primary Screen - GLuc reporter signal (AID 1347082; calls by dose curve; tested in HEK293 reporter line; note: series mostly up to about 57 µM; nearly all actives have a fitted effect of over 60% in size)
[4] = qHTS for Inhibitors of the Functional Ribonucleoprotein Complex (vRNP) of Lassa (LASV) Arenavirus: Viability assay - alamar blue signal for LASV Primary Screen (AID 1347083; calls by dose curve; tested in HEK293 reporter line; note: series mostly up to about 57 µM; nearly all actives have a fitted effect of over 80% in size)
[5] = qHTS for Inhibitors of the Functional Ribonucleoprotein Complex (vRNP) of Lymphocytic Choriomeningitis Arenaviruses (LCMV): Viability assay - alamar blue signal for LCMV Primary Screen (AID 1347085; calls by dose curve; tested in HEK293 reporter line; note: series mostly up to about 57 µM; nearly all actives have a fitted effect of over 80% in size)
[6] = biological target: Nucleoprotein (Lymphocytic choriomeningitis virus (strain Armstrong)) (UniProt P09992); experiment: qHTS for Inhibitors of the Functional Ribonucleoprotein Complex (vRNP) of Lymphocytic Choriomeningitis Arenaviruses (LCMV): LCMV Primary Screen - GLuc reporter signal (AID 1347086; calls by dose curve; note: series mostly up to about 57 µM; nearly all actives have a fitted effect of over 70% in size)
Nucleoprotein (Lymphocytic choriomeningitis virus (strain Armstrong)), sequence (P09992 whole entry, looked up): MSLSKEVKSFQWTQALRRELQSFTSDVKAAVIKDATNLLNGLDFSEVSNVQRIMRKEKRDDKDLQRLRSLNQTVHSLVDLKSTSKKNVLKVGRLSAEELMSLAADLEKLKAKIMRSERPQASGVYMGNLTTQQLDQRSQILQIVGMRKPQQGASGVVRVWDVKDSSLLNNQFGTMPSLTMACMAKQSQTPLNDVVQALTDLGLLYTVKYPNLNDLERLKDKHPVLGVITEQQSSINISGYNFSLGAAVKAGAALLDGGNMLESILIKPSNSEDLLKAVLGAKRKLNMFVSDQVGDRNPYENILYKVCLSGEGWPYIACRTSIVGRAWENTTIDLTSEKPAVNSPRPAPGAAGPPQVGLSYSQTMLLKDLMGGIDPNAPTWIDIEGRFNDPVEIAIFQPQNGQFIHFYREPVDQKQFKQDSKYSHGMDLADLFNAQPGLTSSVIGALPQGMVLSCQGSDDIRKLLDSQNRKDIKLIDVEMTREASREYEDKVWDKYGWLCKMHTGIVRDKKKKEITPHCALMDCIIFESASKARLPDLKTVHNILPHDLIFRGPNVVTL

[7] = biological target: Alpha-galactosidase (Coffea arabica) (UniProt Q42656); experiment: Counterscreen for Glucocerebrosidase Inhibitors: qHTS Assay for Coffee Bean alpha-Galactosidase at pH 4.5 (AID 957); note: series mostly up to about 77 µM
Alpha-galactosidase (Coffea arabica), sequence (Q42656 whole entry, looked up): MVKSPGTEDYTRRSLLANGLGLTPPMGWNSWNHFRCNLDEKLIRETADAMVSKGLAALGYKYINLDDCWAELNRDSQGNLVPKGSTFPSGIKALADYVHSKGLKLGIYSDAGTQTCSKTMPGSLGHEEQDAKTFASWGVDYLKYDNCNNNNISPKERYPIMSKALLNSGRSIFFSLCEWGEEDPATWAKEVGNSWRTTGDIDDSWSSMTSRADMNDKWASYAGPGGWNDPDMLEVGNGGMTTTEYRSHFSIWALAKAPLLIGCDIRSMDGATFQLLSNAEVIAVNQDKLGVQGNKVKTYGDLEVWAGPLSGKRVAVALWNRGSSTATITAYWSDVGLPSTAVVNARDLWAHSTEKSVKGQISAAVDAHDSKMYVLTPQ
How it was run: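 Fluorogenic read-out: 4-methylumbelliferone at Ex 365/Em 440 nm after NaOH/glycine stop (pH 10). Enzyme 2 nM, 4-MU-alpha-galactoside 80 uM, citrate buffer pH 4.5, 20 min RT; normalized to no-enzyme and enzyme controls.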

[8] = biological target: Alpha-galactosidase (Coffea arabica) (UniProt Q42656); experiment: Counterscreen for Glucocerebrosidase Inhibitors: qHTS Assay for Coffee Bean alpha-Galactosidase at pH 5.9 (AID 998)
How it was run: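 In 50 mM citric acid pH 5.9 with 0.005% Tween-20, coffee bean enzyme hydrolyses 80 uM 4-MU alpha-D-galactopyranoside over 20 min at RT. Activity is normalized to controls; AC50 comes from Hill-modelled concentration-response data.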

Measured: Potency

NC1CCN(O)C1=O (stereo not given)
inactive: [1] | [2] | [3] | [4] | [5] | [6]

CC(N)(C(=O)O)c1ccc(C(=O)O)cc1 (stereo not given)
inactive: [1] | [2] | [3] | [4] | [5] | [6]

Cn1c(=O)c2[nH]c(-c3ccccc3)nc2n(C)c1=O
inactive: [7] | [8] | [1] | [2] | [3] | [4] | [5] | [6]

Cc1cccc(C2CN(C)CCc3c2cc(O)c(O)c3Cl)c1 (stereo not given)
inactive: [1] | [2] | [3] | [4] | [5] | [6]

NC(N)=N[C@@H](CCC(=O)O)C(=O)O
inactive: [1] | [2] | [3] | [4] | [5] | [6]

OC[C@H]1NC[C@@H](O)[C@@H]1O
inactive: [1] | [2] | [3] | [4] | [5] | [6]

O=C(O)c1cccnc1C(=O)O
inactive: [7] | [8] | [1] | [2] | [3] | [4] | [5] | [6]

Oc1cc2c(cc1O)C(c1ccccc1)CNCC2 (stereo not given)
inactive: [1] | [2] | [3] | [4] | [5] | [6]

N=c1c[n+](N2CCOCC2)[n-]o1
inactive: [7] | [8] | [1] | [2] | [3] | [4] | [5] | [6]

O=C(c1cc(O)c(O)c([N+](=O)[O-])c1)c1ccccc1F
inactive: [7] | [8] | [1] | [2] | [3] | [4] | [5] | [6]

CCC(=O)N1CCN(C(=O)c2ccccc2)CC1
inactive: [7] | [8] | [1] | [2] | [3] | [4] | [5] | [6]

CCCCN1CCC(n2c(=O)[nH]c3ccccc32)CC1
inactive: [7] | [8] | [1] | [2] | [3] | [4] | [5] | [6]

O=c1[nH]c2ccccc2c2ccccc12
inactive: [7] | [8] | [1] | [2] | [3] | [4] | [5] | [6]

O=C(O)[C@@H]1C[C@@H](C(=O)O)N1
inactive: [7] | [8] | [1] | [2] | [3] | [4] | [5] | [6]

NC(=O)c1ccccc1
inactive: [7] | [8] | [1] | [2] | [3] | [4] | [5] | [6]

COc1cc2c(CCNC(C)=O)c[nH]c2cc1Cl
inactive: [7] | [8] | [1] | [2] | [3] | [4] | [5] | [6]

CCCn1c(=O)c2[nH]c(C3CCCC3)nc2n(CCC)c1=O
inactive: [7] | [8] | [1] | [2] | [3] | [4] | [5] | [6]

CNC(=O)c1cc2c(cn1)[nH]c1ccccc12
inactive: [7] | [8] | [1] | [2] | [3] | [4] | [5] | [6]

N#CC(C#N)=C(N)/C(C#N)=C/c1ccc(O)cc1
inactive: [7] | [8] | [1] | [2] | [3] | [4] | [5] | [6]

Nc1c(S(=O)(=O)O)cc(Nc2ccc(Nc3nc(Cl)nc(Nc4ccc(S(=O)(=O)O)cc4)n3)c(S(=O)(=O)O)c2)c2c1C(=O)c1ccccc1C2=O
inactive: [7] | [8] | [1] | [2] | [3] | [4] | [5] | [6]

O=C(O)c1cc(=O)c2c(Cl)cc(Cl)cc2[nH]1
inactive: [7] | [8] | [1] | [2] | [3] | [4] | [5] | [6]

O=C(O)c1cc(=O)c2ccccc2[nH]1
inactive: [7] | [8] | [1] | [2] | [3] | [4] | [5] | [6]

CC(=O)NNC(=O)N1Cc2ccccc2Oc2ccc(Cl)cc21
inactive: [7] | [8] | [1] | [2] | [3] | [4] | [5] | [6]

O=c1[nH]c2cc([N+](=O)[O-])c([N+](=O)[O-])cc2[nH]c1=O
inactive: [7] | [8] | [1] | [2] | [3] | [4] | [5] | [6]

O=C(O)C1=CCNCC1
inactive: [7] | [8] | [1] | [2] | [3] | [4] | [5] | [6]

CC(C)(C=O)Cc1cc(C(C)(C)C)c(O)c(C(C)(C)C)c1
inactive: [7] | [8] | [1] | [2] | [3] | [4] | [5] | [6]

CCCn1c(=O)[nH]c(=O)c2[nH]cnc21
inactive: [7] | [8] | [1] | [2] | [3] | [4] | [5] | [6]

O=c1onc2cnc3ccccc3n12
inactive: [7] | [8] | [1] | [2] | [3] | [4] | [5] | [6]

NC(N)=NC(N)=Nc1ccccc1
inactive: [7] | [8] | [1] | [2] | [3] | [4] | [5] | [6]
